# Among all 210,000 compounds or so, about 520 (0.25%) were called active. Rule as the data show it: active = inhibition above about 50%; inactive = the rest. This excerpt belongs to a sample that is enriched for actives.
# Tested on: Plasmodium falciparum apicoplast DNA polymerase (apPOL)
# Assay: Pf-apPOL inhibitors, biochemical, fluorescence (AID 1794808)
# Settings: Recombinant Pf-apPOL, molecular beacon fluorescence, 1.5 h; at 10 µM; active compounds read high
row,SMILES,inhibition
1,CCC1(c2ccccc2)C(=O)NC(=O)N(C)C1=O (stereo not given),-0.8% (inactive)
2,CCn1cc(C(=O)NCc2cccc(C)c2)c2cccnc21,-12.8% (inactive)
3,CCCCC1(c2ccccc2)C(=O)NC(=O)NC1=O,81.2% (active)
4,Cc1nnc(SCc2nc3ccccc3c(=O)n2-c2ccccc2Cl)s1,0.3% (inactive)
5,CCC1(c2ccccc2)C(=O)NC(=O)N(C(=O)c2ccccc2I)C1=O (stereo not given),-1.8% (inactive)

# Reference: PubChem BioAssay AID1794808 (University of Kansas High Throughput Screening Laboratory, 2022)
